PubChem BioAssay AID686978 (National Center for Advancing Translational Sciences (NCATS), 2013)
Out of some 420,000 compounds screened, about 64,000 (15%) were called active. Roughly 27% stayed inconclusive and do not appear here. Not all results are given here. Unmarked numbers belong to inactive results. Calls come from the whole dose curve; as a rule, active = well fitted inhibition curve with a large enough effect; inconclusive = small, poorly fitted or top-dose-only effect; inactive = flat fitted curve, though single readings scatter.

Test: qHTS for Inhibitors of human tyrosyl-DNA phosphodiesterase 1 (TDP1): qHTS in cells in absence of CPT; note: nearly all actives have a fitted effect of over 55% in size
Conditions: DT40 Tdp1-/- hTDP1 cells, no CPT, ATP luminescence, 48 h; activity change, negative = growth inhibition: at 46.2 µM (top of the series)
Summary of the method: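 Compound effects on proliferation are scored in DT40 Tdp1-/-;hTDP1 cells in the absence of CPT. ATP levels (CellTiter-Glo luminescence) are recorded after a ≥48 hr, 37 °C incubation.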
% is set by controls: 0 for no effect and ±100 for the full control effect; potency is the fitted concentration of half-maximal effect.

| SMILES | activity change, negative = growth inhibition | Potency |
| --- | --- | --- |
| Cc1cc(SCc2c(F)cccc2Cl)nc(=O)[nH]1 | -21.7% |  |
| CC(=O)Nc1ccc(NC(=O)CSc2ncnc3c2cnn3Cc2ccccc2)cc1 | -11.7% |  |
| O=C(CSc1ccc([N+](=O)[O-])cn1)Nc1ccc(N2CCOCC2)cc1 | -0.217% |  |
| CCN(CC)CCNC(=O)CCCCCn1c(=O)[nH]c2cc(C(=O)OC)ccc2c1=O | -16.1% |  |
| Cc1ccccc1/C=C\c1nc(O)c([N+](=O)[O-])c(=O)[nH]1 | 1.57% |  |
| CCNc1ncc2nc(CCc3ccccc3)c(=O)n(-c3ccc(OC)cc3)c2n1 | -21.2% |  |
| CCOc1ccc(/C=C(/NC(=O)c2ccccc2)C(=O)NCCC(=O)O)cc1 | -1.02% |  |
| Cc1ccc(Cn2nnc3c(=O)n(CC(=O)N4CCCCC4)cnc32)cc1 | -21.5% |  |
| O=C(c1nnc(-c2ccc(Cl)cc2)o1)C1CCCC1 | -0.7% |  |
| COC(=O)c1ccc(CSc2ccc(S(=O)(=O)N3CCCCC3)cn2)cc1 | -4.95% |  |
| O=C(c1ccc(F)cc1)c1cn(Cc2ccc(F)cc2)c2cc3c(cc2c1=O)OCCO3 | -19.6% |  |
| C=CCn1c(SCC(=O)NC)nnc1C12CC3CC(CC(C3)C1)C2 | -17.5% |  |
| COc1ccc2[nH]c3c(=O)n(Cc4ccco4)cnc3c2c1 | -29.2% |  |
| COc1ccc(NC(=O)C2CCCN(S(=O)(=O)c3cccc4nonc34)C2)cc1Cl (stereo not drawn) | -4.62% |  |
| CCOC(=O)c1ccc(NC(=O)C2CC(=O)N(c3ccc4c(c3)OCCO4)C2)cc1 (stereo not drawn) | -1.25% |  |
| Cc1cccc(OP(=O)(Nc2c(C)n(C)n(-c3ccccc3)c2=O)Oc2cccc(C)c2)c1 | -7.24% |  |
| Cc1cc2cc(CNC(=O)c3ccc(S(=O)(=O)N4CCOCC4)cc3)ccc2[nH]1 | -11.8% |  |
| Cc1noc(C)c1NC(=O)N(C)C[C@@H]1Oc2cc(Br)ccc2S(=O)(=O)N([C@@H](C)CO)C[C@H]1C | -2.38% |  |
| O=C(NCc1ccccn1)C1CCN(S(=O)(=O)c2ccc(Br)cc2)CC1 | 4.5% |  |
| CCNC(=O)N1CCNC(=O)C1CC(=O)Nc1ccc(C(=O)OCC)cc1 (stereo not drawn) |  | inactive |
| COc1ncnc2sc3c(c12)CCCC3 | -6.77% |  |
| Oc1ccccc1-c1nc2ccc(Cl)cn2c1Nc1ccc2c(c1)OCCO2 |  | 23.1 µM (active) |
| C=CCOC(=O)C1=C[C@@H](c2ccc3c(c2)OCO3)C[C@@H](OCCCCO)O1 | -79.5% |  |

| SMILES | activity change, negative = growth inhibition | Potency |
| --- | --- | --- |
| CC(NC(=O)c1ccco1)C(=O)Nc1nc(-c2ccccn2)cs1 (stereo not drawn) |  | 5.8 µM (active) |
| CC(=O)c1cc(CN2CCC(n3nccc3NC(=O)c3ccccc3Cl)CC2)cs1 | -16.4% |  |
| COc1ccc(N2CCN(c3cc(C)nc4nncn34)CC2)cc1 |  | 16.4 µM (active) |
| O=C(Cc1c[nH]c2ccccc12)N/N=C/c1cccc(F)c1 |  | 3.66 µM (active) |
| O=C(NCc1ccccn1)c1cc2ccccc2oc1=O | 0.085% |  |
| Cn1c(=N)n(CC(O)c2cccs2)c2ccccc21 (stereo not drawn) | -23.5% |  |
| CCC(C)C(NC(=O)C1CCC(=O)N1C(=O)OCc1ccccc1)C(=O)NC(C(=O)N1CCCC1C(N)=O)C(C)CC (stereo not drawn) | -5.48% |  |
| CCCn1c(=O)c2ccccc2n2c(SCC(=O)/C(C#N)=C(\C)N)nnc12 | -25.6% |  |
| CCOC(=O)c1nc(N)sc1C(=O)OCC | -2.51% |  |
| COc1ccc(CCn2ccc(O)c(Cc3ccc(Cl)cc3Cl)c2=O)cc1OC | -13.3% |  |
| Cc1ccc(SCC(=O)c2cc(C)c(OC(=S)N(C)C)c(C)c2)cc1 |  | 18.4 µM (active) |
| O=C(COC(=O)c1cc(=O)[nH]c2ccccc12)NCc1cccc(Cl)c1 | -0.601% |  |
| Cc1nc2cnc(N3CCN(C)CC3)nc2n(CCC#N)c1=O | 0.2% |  |
| Cc1occc1C(=O)N1CCCc2ccccc21 | -3.66% |  |
| COc1ccccc1Oc1nc(-c2cccnc2)nc2ccccc12 |  | 20.6 µM (active) |
| COc1ccc(NC(=O)COc2ccc(C(=O)OCC(=O)N(C)C3CCS(=O)(=O)C3)cc2OC)cc1 (stereo not drawn) | -29% |  |
| Cc1ccc(/C=N/NC(=S)Nc2cccc(S(=O)(=O)N(C)C)c2)o1 |  | 2.59 µM (active) |
| COc1ccc(C2=CC(c3cccc(OC)c3)n3nnnc3N2)cc1 (stereo not drawn) |  | 29.1 µM (active) |
| CC(=O)O[C@H]1CC[C@@]2(C)C(=CC[C@@H]3[C@@H]2CC[C@]2(C)C(c4cccnc4)=CC[C@@H]32)C1 | -23.6% |  |
| CCCCCC(O)c1cccc(OCc2ccc3ccccc3n2)c1 (stereo not drawn) | -7.93% [at 4.12 µM] |  |
| CCOC(=O)CCP(=O)(O)C(O)(c1ccccc1)c1ccccc1 | -9.03% |  |
| O=c1c2ccccc2nc2n1C1(CCCCC1)Cc1ccccc1-2 |  | 16.4 µM (active) |
| Cc1ccc(CSc2nnc(-c3cnccn3)n2C)cc1 | -21.9% |  |

| SMILES | activity change, negative = growth inhibition | Potency |
| --- | --- | --- |
| CCc1nn(CC(=O)NCC(C)c2ccccc2)c(=O)c2cc3occc3n12 (stereo not drawn) | -24.4% |  |
| CC(C)C(C(=O)NC1CCCCC1)N(CC1CCCO1)C(=O)CNS(=O)(=O)c1ccc(F)cc1 (stereo not drawn) | -25.5% |  |
| Cn1cccc1C(=O)N1CCC[C@@]2(CCN(Cc3nccs3)C2)C1 | -6.43% |  |
| O=[N+]([O-])c1ccc(CN2CC(N3CCC(c4ccccc4)CC3)CS2(=O)=O)cc1 (stereo not drawn) |  | 23.1 µM (active) |
| NS(=O)(=O)c1ccc(CNC(=O)c2ccc(Cl)cc2[N+](=O)[O-])cc1 | -20.7% |  |
| Cc1ccc(/C=N/NC(=O)Cn2ccc(C(F)(F)F)n2)o1 | -0.299% |  |
| Cn1c2c(c(=O)n(C)c1=O)C(c1cccc(F)c1)C(C#N)=C(N)O2 (stereo not drawn) | 0.646% |  |
| O=C(CNCCO)NC12CC3CC(CC(C3)C1)C2 | 0.175% |  |
| Nc1nc2c(Br)ccc(Br)c2cc1C(=O)NCCc1ccccc1 | -24.4% |  |
| CCOC(=O)N1CCN(C(=O)C2CCCN(c3ncnc4c3sc3cccc(F)c34)C2)CC1 (stereo not drawn) |  | 6.51 µM (active) |
| CCOC(=O)C1=C(COC(=O)[C@H](C)NS(=O)(=O)c2ccccc2F)NC(=O)NC1C (stereo partly drawn) | -3.81% |  |
| CC(=O)c1ccc(NC(=O)CSc2c(C(C)C)cnc3c2c(=O)n(C)c(=O)n3C)cc1 |  | 14.6 µM (active) |
| CN1CCN(/N=C/c2ccc(C#N)cc2)CC1 | -20.6% |  |
| CSc1ccc(NC(=O)N2CC(C)OC(C)C2)cc1 (stereo not drawn) | -12.9% |  |
| COc1ccc(C(=O)Nc2ccc(S(=O)(=O)Nc3onc(C)c3C)cc2)cc1OC | -5.48% |  |
| COc1cccc(CNC(C)C(=O)Nc2ccc(S(=O)(=O)N3CCCC3)cc2)c1 (stereo not drawn) | -11.5% |  |
| Cc1nc2sc(C(=O)c3ccccc3)c(N)c2c2c1CCCC2 |  | 20.6 µM (active) |
| O=C(NCc1ccc(Cl)cc1)C1CCN(S(=O)(=O)c2cccs2)CC1 |  | 23.1 µM (active) |
| O=C(c1cccnc1)N1CCN(S(=O)(=O)c2cccs2)CC1 | 15.6% |  |
| Cc1ccc(S(=O)(=O)N2CCN(C)CC2)cc1 | -3.04% |  |
| COc1ccc(N2CCN(C(=O)c3cccs3)CC2)cc1 | -6.89% |  |
| O=C(Cc1cc(=O)[nH][nH]1)N/N=C/c1ccccc1[N+](=O)[O-] | -17.3% |  |
